Calls of active or inactive are those of the source.
Legend:
[1] = tested on: Plasmodium falciparum Sir2 (PF13_0152, Sir2A); test: pfSir2 binders on small-molecule microarrays, primary screen, biochemical, small-molecule microarray, 635 nm fluorescence (AID 1098); details: small-molecule microarray binding, fluorescence 635 nm; higher = more signal;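 further: score merges spot fluorescence intensity with its signal-to-noise ratio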
[2] = small-molecule microarray binders of probe aDKK1, primary screen, biochemical, biotinylated probe, 635/667 nm fluorescence (AID 1099); details: higher = more signal;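 further: score merges 667nm spot fluorescence with signal to noise across triplicate slides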
[3] = small-molecule microarray binders of probe aCHRDL2, primary screen, biochemical, biotinylated probe, 635/667 nm fluorescence (AID 1100); details: higher = more signal
[4] = splicing luciferase reporter signal modulators, primary screen, spliceosome inhibition project, cell-based, HEK293, splice +/- reporter (AID 1101); details: luminescence, 24 h, higher = more signal, called active from +8 up or from −8 down;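 further: HEK293 cells carrying a splicing-competent luciferase reporter gene; test concentration not given here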
[5] = target: Fibroblast growth factor 10 (Homo sapiens) (UniProt O15520); test: FGF10 binders on small-molecule microarrays, primary screen, biochemical, small-molecule microarray, 635 nm fluorescence (AID 1102); details: FGF10 binding, fluorescence 635 nm, higher = more signal
[6] = tested on: glycogen synthase kinase-3 (GSK3A per assay name; protocol says GSK3B); test: GSK3 binders on small-molecule microarrays, primary screen, biochemical, small-molecule microarray, 635 nm fluorescence, GSK3A (AID 1103); details: small-molecule microarray binding, fluorescence 635 nm; higher = more signal; further: the record names both GSK3A and GSK3B
[7] = target: Epidermal growth factor receptor (Homo sapiens) (UniProt P00533); test: EGFR binders on small-molecule microarrays, primary screen, biochemical, small-molecule microarray, 635 nm fluorescence (AID 1104); details: EGFR binding, higher = more signal;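 further: score merges 667 nm emission intensity with spot signal to noise over triplicate slides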
[8] = target: Follistatin-related protein 3 (Homo sapiens) (UniProt O95633); test: FSTL3 binders on small-molecule microarrays, primary screen, biochemical, small-molecule microarray, 635 nm fluorescence (AID 1105); details: FSTL3 binding, higher = more signal;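 further: score merges emission near 667 nm and signal to noise per printed spot across three slides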
[9] = target: Dickkopf-related protein 1 (Homo sapiens) (UniProt O94907); test: DKK1 binders on small-molecule microarrays, primary screen, biochemical, small-molecule microarray, 635 nm fluorescence scan (AID 1106); details: DKK1 binding, higher = more signal;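 further: score merges emission near 667 nm with signal to noise over three replicate slides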
[10] = tested on: Inhibin beta A chain (activin A); test: INHBA (activin A) binders on microarrays, primary screen, biochemical, small-molecule microarray, 635 nm fluorescence scan (AID 1107); details: small-molecule microarray binding, higher = more signal;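 further: mouse activin A protein probed at 4.33 µg/mL on printed slides; score merges bound-protein fluorescence near 667 nm with spot signal-to-noise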
[11] = tested on: Human papillomavirus type 1a protein E7 (residues 44-93); test: HPV1a E7 fragment binders on microarrays, primary screen, biochemical, small-molecule microarray, residues 44-93, 635 nm fluorescence (AID 1108); details: small-molecule microarray binding, fluorescence 635 nm; higher = more signal;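 further: E7 fragment applied at 1 µg/mL in TBST for 1 h at 4 C; score combines spot fluorescence with its signal to noise ratio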
[12] = modulators of HCV replicon luciferase signal, primary screen, HCV replication inhibitor project, Huh7 cells, luciferase reporter (AID 1109); details: 48 h, higher = more signal;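 further: huh7 hepatoma cells harbouring a luciferase neomycin HCV replicon reporter; luciferase luminescence as measure of HCV replicon replication; test concentration not given here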
[13] = target: Left-right determination factor 2 (Homo sapiens) (UniProt O00292); test: LEFTY2 binders on small-molecule microarrays, primary screen, biochemical, small-molecule microarray, 635 nm fluorescence scan (AID 1110); details: LEFTY2 binding, higher = more signal
[14] = target: Calmodulin-1 (Homo sapiens) (UniProt P0DP23); test: CALM1 binders on microarrays, EGTA buffer, profiling panel, biochemical, small-molecule microarray, Cy5-labelled CALM1 (AID 1111); details: Cy5-CALM1 binding fluorescence, higher = more signal;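 further: labelled calmodulin applied in Tris saline Tween buffer holding calcium plus EGTA and DTT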
[15] = target: Calmodulin-1 (Homo sapiens) (UniProt P0DP23); test: calcium-bound CALM1 binders on microarrays, profiling panel, artefact control for SMM control-protein annotation, biochemical, small-molecule microarray, Cy5-labelled CALM1, plus calcium (AID 1112); details: Cy5-CALM1 binding fluorescence, higher = more signal;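 further: score merges spot fluorescence with signal to noise from triplicate slides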
[16] = small-molecule microarray binders of probe aWnt5a, primary screen, biochemical, biotinylated probe, 635/667 nm fluorescence (AID 1113); details: higher = more signal;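 further: score merges 667 nm fluorescence intensity with signal-to-noise per printed feature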
[17] = small-molecule microarray binders of probe aShh, primary screen, biochemical, biotinylated probe, 635/667 nm fluorescence (AID 1114); details: higher = more signal;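 further: probe is biotin-labelled aShh protein from a stem cell growth factor screen; measures binding of labelled protein to compounds printed on the slide; score merges feature fluorescence at 667 nm with signal-to-noise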
[18] = small-molecule microarray binders of probe aNog, primary screen, biochemical, biotinylated probe, 635/667 nm fluorescence (AID 1115); details: higher = more signal;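 further: probe is biotinylated aNog protein used at 0.15 µg/mL for 1 h at 4 C; z-score combines 667 nm fluorescence of each spot with its signal to noise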
[19] = target: Torsin-1A-interacting protein 1 (Homo sapiens) (UniProt Q5JTV8); test: LAP1 binders from COS7 cell lysate, primary screen, small-molecule microarray, 635/667 nm fluorescence (AID 1116); details: COS7-hLAP1 lysate binding, 635 nm fluorescence, higher = more signal
[20] = target: Alpha-bungarotoxin (Bungarus multicinctus) (UniProt P60615); test: alpha-bungarotoxin binders on microarray, profiling panel, artefact control for SMM control protein annotation, biochemical, small-molecule microarray, Alexa647 label, 635/667 nm fluorescence (AID 1117); details: alpha-BTX-A647 binding fluorescence, higher = more signal
Alpha-bungarotoxin (Bungarus multicinctus), sequence (P60615 whole entry, looked up): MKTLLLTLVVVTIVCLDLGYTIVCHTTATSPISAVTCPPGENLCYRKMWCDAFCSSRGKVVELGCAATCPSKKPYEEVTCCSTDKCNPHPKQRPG

Fibroblast growth factor 10 (Homo sapiens), sequence (O15520 whole entry, looked up): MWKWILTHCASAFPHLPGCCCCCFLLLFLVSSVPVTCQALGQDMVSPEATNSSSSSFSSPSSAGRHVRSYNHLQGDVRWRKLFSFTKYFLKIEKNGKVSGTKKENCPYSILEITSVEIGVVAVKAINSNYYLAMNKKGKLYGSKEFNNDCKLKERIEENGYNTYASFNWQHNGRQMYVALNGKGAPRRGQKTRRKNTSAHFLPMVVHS
Torsin-1A-interacting protein 1 (Homo sapiens), sequence (Q5JTV8 whole entry, looked up): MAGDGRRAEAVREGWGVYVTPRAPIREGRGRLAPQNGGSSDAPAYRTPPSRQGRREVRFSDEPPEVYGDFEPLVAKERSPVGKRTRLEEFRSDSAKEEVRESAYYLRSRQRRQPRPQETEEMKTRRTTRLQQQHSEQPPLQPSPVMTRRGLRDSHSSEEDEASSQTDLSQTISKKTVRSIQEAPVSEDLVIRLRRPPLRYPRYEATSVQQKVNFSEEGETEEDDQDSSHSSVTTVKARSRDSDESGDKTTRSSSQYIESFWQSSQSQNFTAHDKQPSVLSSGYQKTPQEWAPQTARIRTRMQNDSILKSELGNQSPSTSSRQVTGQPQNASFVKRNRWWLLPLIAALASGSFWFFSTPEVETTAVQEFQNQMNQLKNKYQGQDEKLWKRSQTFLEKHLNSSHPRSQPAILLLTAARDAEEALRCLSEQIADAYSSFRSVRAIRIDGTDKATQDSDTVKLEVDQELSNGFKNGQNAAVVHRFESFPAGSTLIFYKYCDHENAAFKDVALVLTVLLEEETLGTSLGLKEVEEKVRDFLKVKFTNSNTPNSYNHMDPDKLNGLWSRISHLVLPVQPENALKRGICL
Dickkopf-related protein 1 (Homo sapiens), sequence (O94907 whole entry, looked up): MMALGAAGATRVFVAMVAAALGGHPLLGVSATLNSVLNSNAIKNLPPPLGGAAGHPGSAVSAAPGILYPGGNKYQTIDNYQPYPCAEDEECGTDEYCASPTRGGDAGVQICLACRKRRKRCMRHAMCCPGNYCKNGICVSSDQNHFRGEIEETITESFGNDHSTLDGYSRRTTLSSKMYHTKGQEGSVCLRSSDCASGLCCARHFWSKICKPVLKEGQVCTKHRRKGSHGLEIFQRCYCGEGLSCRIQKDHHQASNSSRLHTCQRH
Left-right determination factor 2 (Homo sapiens), sequence (O00292 whole entry, looked up): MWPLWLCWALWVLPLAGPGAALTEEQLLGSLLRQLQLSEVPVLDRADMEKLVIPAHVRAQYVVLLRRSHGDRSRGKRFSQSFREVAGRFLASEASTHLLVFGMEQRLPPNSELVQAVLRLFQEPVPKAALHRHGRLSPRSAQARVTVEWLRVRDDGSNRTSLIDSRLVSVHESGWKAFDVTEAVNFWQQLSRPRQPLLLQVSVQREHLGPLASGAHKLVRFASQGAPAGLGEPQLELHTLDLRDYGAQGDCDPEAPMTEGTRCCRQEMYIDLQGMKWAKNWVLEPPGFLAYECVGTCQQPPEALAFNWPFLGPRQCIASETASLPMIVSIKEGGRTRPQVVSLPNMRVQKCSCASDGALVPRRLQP
Epidermal growth factor receptor (Homo sapiens), sequence (P00533 whole entry, looked up): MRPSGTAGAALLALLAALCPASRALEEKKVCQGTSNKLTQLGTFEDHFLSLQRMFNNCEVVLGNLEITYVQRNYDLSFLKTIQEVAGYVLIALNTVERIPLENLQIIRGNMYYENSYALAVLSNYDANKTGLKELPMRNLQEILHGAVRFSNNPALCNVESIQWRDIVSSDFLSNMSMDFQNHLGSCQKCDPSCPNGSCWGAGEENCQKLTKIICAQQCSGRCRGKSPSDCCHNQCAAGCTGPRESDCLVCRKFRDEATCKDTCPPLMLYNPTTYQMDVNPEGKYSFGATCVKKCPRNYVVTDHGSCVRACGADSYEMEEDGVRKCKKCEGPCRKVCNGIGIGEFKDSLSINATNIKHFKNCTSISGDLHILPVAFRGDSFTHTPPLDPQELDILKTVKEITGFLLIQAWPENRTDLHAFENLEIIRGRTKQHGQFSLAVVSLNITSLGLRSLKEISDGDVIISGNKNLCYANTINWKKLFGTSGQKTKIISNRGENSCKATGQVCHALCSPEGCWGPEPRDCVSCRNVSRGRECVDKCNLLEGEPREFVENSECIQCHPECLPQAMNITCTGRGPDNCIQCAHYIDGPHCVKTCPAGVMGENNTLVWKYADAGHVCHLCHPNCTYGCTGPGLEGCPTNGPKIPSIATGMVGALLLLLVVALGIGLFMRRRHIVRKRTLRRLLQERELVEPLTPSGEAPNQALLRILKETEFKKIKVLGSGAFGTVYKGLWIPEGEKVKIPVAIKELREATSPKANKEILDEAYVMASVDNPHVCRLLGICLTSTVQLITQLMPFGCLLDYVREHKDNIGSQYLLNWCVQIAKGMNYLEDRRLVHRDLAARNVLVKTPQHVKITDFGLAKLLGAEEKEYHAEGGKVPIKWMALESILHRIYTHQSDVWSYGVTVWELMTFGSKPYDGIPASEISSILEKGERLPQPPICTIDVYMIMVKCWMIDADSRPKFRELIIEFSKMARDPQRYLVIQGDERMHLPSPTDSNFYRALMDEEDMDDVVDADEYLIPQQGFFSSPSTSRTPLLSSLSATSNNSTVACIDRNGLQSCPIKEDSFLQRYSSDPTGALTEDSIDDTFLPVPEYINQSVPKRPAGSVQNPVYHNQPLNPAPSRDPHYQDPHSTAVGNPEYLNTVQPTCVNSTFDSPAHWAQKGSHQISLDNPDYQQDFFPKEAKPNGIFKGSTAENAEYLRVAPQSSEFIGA
Follistatin-related protein 3 (Homo sapiens), sequence (O95633 whole entry, looked up): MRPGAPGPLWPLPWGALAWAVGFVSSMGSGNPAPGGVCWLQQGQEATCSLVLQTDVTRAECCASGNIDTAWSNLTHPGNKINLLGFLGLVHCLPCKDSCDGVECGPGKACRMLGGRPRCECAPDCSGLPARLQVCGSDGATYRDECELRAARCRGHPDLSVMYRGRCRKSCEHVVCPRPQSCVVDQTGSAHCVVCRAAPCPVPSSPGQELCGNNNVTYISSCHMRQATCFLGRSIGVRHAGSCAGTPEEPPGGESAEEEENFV

Row | SMILES | composite z-score [1] | composite z-score [2] | composite z-score [3] | z-score [4] | composite z-score [5] | composite z-score [6] | composite z-score [7] | composite z-score [8] | composite z-score [9] | composite z-score [10] | composite z-score [11] | z-score [12] | composite z-score [13] | composite z-score [14] | composite z-score [15] | composite z-score [16] | composite z-score [17] | composite z-score [18] | composite z-score [19] | composite z-score [20]
1 | O=C1[C@H]2[C@H]3[C@H](O)[C@H](O)CC(=NOC[C@@H](O)COCc4ccco4)[C@H]3CC[C@H]2C(=O)N1Cc1ccccc1 | 0.467 | -0.49 | -0.964 | -0.907 (inactive) | 0.378 | 0.0077 | 0.522 | 0.404 | 0.901 | 0.764 | -1.01 | -0.523 | 0.665 | -0.684 | -1.22 | -0.18 | -0.27 | 0.0444 | -0.193 | -0.309
2 | CC(CCN1CCCCc2nc(C)c(C)cc21)=NOC[C@@H](O)COCc1ccco1 | 1.19 | -0.286 | -1.58 | 0.44 (inactive) | 1.26 | 1.34 | 1.74 | 1.52 | 2 | 1.79 | -1.68 | 0.0716 | 1.61 | -1.34 | -1.81 | -0.129 | 0.0121 | -0.911 | 0.43 | -0.527
3 | COC(=O)[C@H](C)NC(=O)CCC1CC(OC(=O)NCc2ccc3c(c2)OCO3)CC2(CCCC(COC(=O)NCc3cccc(C(F)(F)F)c3)O2)O1 (stereo not given in full) | 1.02 | 0.114 | -0.289 | 0.562 (inactive) | 0.818 | 0.622 | 0.223 | 1.14 | 0.235 | -0.0499 | 0.817 | -1.79 | 1.11 | 0.601 | -0.311 | -0.113 | 0.0756 | 0.33 | 0.794 | 0.446
4 | C[C@@H](c1ccccc1)N1C(=O)[C@H]2[C@H]3[C@H](O)[C@H](O)CC(=O)[C@H]3CC[C@H]2C1=O | -0.417 | -0.338 | -0.489 | 0.282 (inactive) | 0.526 | 0.523 | 0.202 | 0.548 | 0.491 | -0.0854 | 0.295 | -0.127 | 0.461 | 0.364 | -0.255 | -0.154 | -0.206 | -0.026 | -0.0326 | -0.0931
5 | CO[C@@H]1COC(=O)[C@@H](C)NC(=O)CC=C[C@@H](C)[C@H](NS(=O)(=O)c2ccc(C)cc2)COC(=O)[C@H](C)NC(=O)CC=C[C@H]1C | 1.49 | -0.629 | -1.22 | 0.347 (inactive) | 0.611 | 0.625 | 0.57 | 0.661 | 0.822 | 1.4 | -0.0926 | 0.0975 | 0.765 | -1.74 | -1.94 | -0.0045 | -0.0709 | -0.433 | 0.392 | -0.744
6 | CO[C@@H]1COC(=O)CC=C[C@@H](C)[C@@H]2C=C[C@H](O)[C@@H](COC(=O)CC=C[C@H]1C)O2 | 0.643 | -0.438 | -1.25 | -0.383 (inactive) | 0.602 | 1.02 | 1.2 | 1.52 | 1.66 | 1.73 | -0.913 | 0.0581 | 1.5 | -1.12 | -2.14 | -0.224 | -0.0146 | -0.349 | 0.27 | 0.149
7 | CCOC(=O)[C@H](Cc1ccccc1)NC(=O)CCC1CC(OC(=O)NCc2cccc3ccccc23)CC2(CCCC(COC(=O)NCc3ccccc3)O2)O1 (stereo not given in full) | 0.388 | -0.208 | -0.285 | -2.41 (inactive) | 0.286 | -0.231 | 0.173 | 0.689 | 0.223 | 0.103 | 0.836 | -1.03 | 0.168 | 0.507 | -0.607 | -0.2 | -0.145 | -0.144 | -0.0849 | 0.713
